The values below come from PubChem BioAssay (NCATS).

Experiment [1] in a line: BET inhibitor-based combinations targeting novel dependencies in MECOM-rearranged (r) AML: OCI-AML3 cell line (AID 2202232). Note: nearly all actives have a fitted effect of over 35% in size. Conditions: CellTiter-Glo luminescence, 48 h; Potency: OCI-AML3 viability; series mostly up to 46 µM. In short, it runs like this: (§1)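 AML cell lines seeded at 500 cells/well, treated with 11-point dose curves for 48 h. Viability by CellTiter-Glo luminescence, normalised to DMSO and empty wells; activity expressed as AUC and per-cell-line Z-transformed AUC.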

Experiment [2] in a line: BET inhibitor-based combinations targeting novel dependencies in MECOM-rearranged (r) AML: UCSD-AML1 cell line (AID 2202235). Note: nearly all actives have a fitted effect of over 40% in size. To be noted: UCSD-AML1 AML cells viability, CellTiter-Glo, 48 h; series mostly up to 46 µM. An outline of the steps: (§2)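 Cells at 500/well were exposed for 48 hr to MIPE v5.0 drugs as 11-point dose curves. Viability was read by CellTiter-Glo luminescence and normalized to DMSO and empty-well controls. Activity was expressed as AUC and per-cell-line Z-AUC.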

Experiment [3] in a line: BET inhibitor-based combinations targeting novel dependencies in MECOM-rearranged (r) AML: AML-191 cell line (AID 2202236; note: nearly all actives have a fitted effect of over 35% in size). Conditions: AML-191 viability, CellTiter-Glo luminescence, 48 h; series mostly up to 46 µM. An outline of the steps: as §1
Experiment [4] is described as follows: BET inhibitor-based combinations targeting novel dependencies in MECOM-rearranged (r) AML: AML-194 cell line (AID 2202237; note: nearly all actives have a fitted effect of over 40% in size). To be noted: AML-194 (MECOM-r AML) viability, CellTiter-Glo, 48 h; series mostly up to 46 µM. In short, it runs like this: as §1
The nature of experiment [5]: BET inhibitor-based combinations targeting novel dependencies in MECOM-rearranged (r) AML: HNT-34 cell line (AID 2202234). Note: nearly all actives have a fitted effect of over 35% in size. To be noted: HNT-34 AML viability, CellTiter-Glo luminescence, 48 h; series mostly up to 46 µM. In short, it runs like this:
as §2

Experiment [6] can be described thus: BET inhibitor-based combinations targeting novel dependencies in MECOM-rearranged (r) AML: MV-4-11 cell line (AID 2202233). Note: nearly all actives have a fitted effect of over 45% in size. Conditions: MV-4-11 AML viability, CellTiter-Glo luminescence, 48 h; series mostly up to 46 µM. An outline of the steps:
as §2

Inconclusive results are not listed. Calls of active or inactive are those of the source. Calls come from the whole dose curve; as a rule, active = well fitted curve in the direction sought with a large enough effect; inconclusive = small, poorly fitted or top-dose-only effect, or another doubt; inactive = no such curve, though single readings can be large; an effect the other way counts as inactive or inconclusive.
Potency is the fitted concentration of half-maximal effect.

Turning to `CC[C@H](NC(=O)[C@H](C)NC)C(=O)N1C[C@@H](O)C[C@H]1Cc1c(-c2[nH]c3cc(F)ccc3c2C[C@@H]2C[C@H](O)CN2C(=O)[C@H](CC)NC(=O)[C@H](C)NC)[nH]c2cc(F)ccc12`, the Potency result in experiment [1] is “inactive”. Also, the Potency in experiment [2] was 0.332 µM (active); in experiment [3], 0.742 µM (active); in experiment [4], 1.18 µM (active).
Turning to `C/C(=C\C(=O)Nc1ccccc1C(=O)O)c1ccc2ccccc2c1`, the Potency entry in experiment [1], in experiment [5], in experiment [2] and in experiment [4] was “inactive” in each case.
On to `CC(=O)Nc1ccc(C(=O)NC(C)(C)C)cc1`, for which the Potency entry in experiment [1], in experiment [5], in experiment [2], in experiment [3] and in experiment [4] was “inactive” in each case.
Take `COc1ccc(COc2ccc(Cc3cnc(N)nc3N)cc2OC)cc1`: the Potency result in experiment [6] is “inactive”.
As for `COc1cc(-c2cn(C)c(=O)c3cnccc23)cc(OC)c1CN(C)C`, the Potency in experiment [1] was 4.68 µM (active). Moreover, the Potency result in experiment [5], in experiment [2], in experiment [3] and in experiment [4] was “inactive” throughout.
As for `O=c1cc(-c2ccc(O)c(O)c2)oc2cc(O)cc(O)c12`, the Potency in experiment [6] was 8.33 µM (active).
In the case of `COc1cc(NCc2ccc3nc(N)nc(N)c3c2C)cc(OC)c1OC`, the Potency in experiment [6] was 5.9 µM (active).
On to `CC(C)(C)C[C@H]1N[C@@H](C(=O)NC2CCC(O)CC2)[C@H](c2cccc(Cl)c2F)[C@@]12C(=O)Nc1cc(Cl)ccc12` (stereo not given in full), for which the Potency is 4.17 µM (active) in experiment [1]; 0.934 µM (active) in experiment [5]; 1.66 µM (active) in experiment [2]; 2.35 µM (active) in experiment [3]; 3.32 µM (active) in experiment [4].
Take `C[C@]12CCCN1CC1=NNC(=O)c3cc(F)cc4[nH]c2c1c34`: the Potency in experiment [1] is 20.9 µM (active); in experiment [5], 5.9 µM (active); in experiment [3], 18.6 µM (active).
Take `CO[C@H]1C[C@@H]2CC[C@@H](C)[C@@](O)(O2)C(=O)C(=O)N2CCCC[C@H]2C(=O)O[C@H]([C@H](C)C[C@@H]2CC[C@@H](OCCO)[C@H](OC)C2)CC(=O)[C@H](C)/C=C(/C)[C@@H](O)[C@@H](OC)C(=O)[C@H](C)C[C@H](C)/C=C\C=CC=C1C`: the Potency in experiment [6] is 13.2 µM (active).
As for `C[C@H](NC(=O)C(=O)Nc1ccccc1C(C)(C)C)C(=O)N[C@@H](CC(=O)O)C(=O)COc1c(F)c(F)cc(F)c1F`, the Potency is 10.5 µM (active) in experiment [1] and 20.9 µM (active) in experiment [3].
In the case of `Clc1ccc(COC(Cn2ccnc2)c2ccc(Cl)cc2Cl)cc1` (stereo not given), in experiment [6], the Potency is 20.9 µM (active).
For `CNC(=O)c1c(C)oc2cc(Oc3ncnc4cc(OC)c(OC)cc34)ccc12`, the Potency entry in experiment [1], in experiment [5], in experiment [2], in experiment [3] and in experiment [4] was “inactive” each time.
In the case of `O=C(NCc1ccncc1)C12C[C@H]3C[C@@H](C1)CC(c1ccc(Cl)cc1)(C3)C2`, in experiment [1], the Potency is 20.9 µM (active). In addition, the Potency result in experiment [2] is “inactive”.
In the case of `NC(=S)N/N=C/c1ncccc1N`, the Potency in experiment [1] was 5.25 µM (active); in experiment [5], 16.6 µM (active); in experiment [2] it was 5.9 µM (active); in experiment [3] it was 23.5 µM (active); in experiment [4], 20.9 µM (active).
For `COc1cc(-c2cn(C)c(=O)c3cnccc23)c(OC)cc1CN(C)C`, in that order: 1.18 µM (active), “inactive”, “inactive”, “inactive” and “inactive”.
